“And” between values parts separate entries of the source, which are not always exact repeats. Equal values may be shown once. Inconclusive results are not listed. Values without a mark were called inactive. The source made the active and inactive calls. Calls follow the shape of the dose curve; as a rule, active = well fitted inhibition curve with a large enough effect; inconclusive = small, poorly fitted or top-dose-only effect; inactive = flat fitted curve, though single readings scatter.
% is scaled to controls: 0 for no effect and ±100 for the full control effect; potency is read from the fitted curve at half-maximal effect.

This assay is described as follows: P-glycoprotein substrates identified in KB-8-5-11 adenocarcinoma cell line, qHTS therapeutic library screen (AID 1346987). Also: nearly all actives have a fitted effect of over 65% in size. Conditions: KB-8-5-11 (P-gp overexpressing) viability, CellTiter-Glo, 72 h; series mostly up to 44.5 µM; activity change, negative = cytotoxicity: at the top concentration. The source says:
The ATP-binding cassette transporters P-glycoprotein (P-gp) is known to limit brain penetration of many chemotherapy drugs. […] As such, we developed a high-throughput screen (HTS) to identify substrates of P-gp from a series of chemical libraries including the National Center for Advancing Translational Sciences Pharmaceutical Collection NPC, 2,816 compounds), testing a total of 10,804 compounds, most of which have known mechanisms of action. We used the CellTiter-Glo viability assay to test library compounds against the parental KB-3-1 human cervical adenocarcinoma cell line and the colchicine-selected sub-line KB-8-5-11 that over-expresses P-gp. KB-8-5-11 cells were also tested in the presence of a P-gp inhibitor (tariquidar) to assess reversability of transporter-mediated resistance. Of the tested compounds, a total of 90 P-gp substrates were identified including 55 newly identified P-gp substrates. Substrates were confirmed using an orthogonal killing assay against HEK-293 cells transfected with P-gp. As exemplars, we confirmed that […] (cyclin-dependent kinase inhibitor); AT9283, (Janus kinase 2/3 inhibitor); ispinesib (kinesin spindle protein inhibitor); gedatolisib (PKI-587, phosphoinositide 3-kinase/mammalian target of rampamycin inhibitor); GSK-690693 (AKT inhibitor); and KW-2478 (heat shock protein 90 inhibitor) were substrates , and direct ATPase stimulation was assessed. ABCG2 was also found to confer high levels of resistance to AT9283, GSK-690693 and gedatolisib, while ispinesib, AT7519 and KW-2478 were weaker substrates.
The HeLa derivative cell line, KB-3-1, and its colchicine-selected, P-gp-overexpressing subline, KB-8-5-11 were maintained in DMEM with 10% FCS and Pen/Strep with glutamine at 37 degree C in 5% CO2. For KB-8-5-11 cells, colchicine was added to the medium at a concentration of 100 ng/mL. HEK-293 cells transfected with empty vector (pcDNA) or vector containing human ABCB1 (MDR-19) or ABCG2 (R-5) have been described previously (Robey, Lin, Qiu, Chan & Bates, 2011) and were maintained in EMEM supplemented with 10% FCS, Pen/Strep and glutamine with 2 mg/ml G418 to select for the expression of the transporter. Cultures were confirmed to be free of mycoplasma infection using the MycoAlert Mycoplasma Detection Kit (Lonza, Walkersville, MD). For the screen, assay medium was identical to culture medium except for KB-8-5-11 where colchicine was excluded from the medium.
All cell lines were plated into 1536-well plates at 500 cells/well in 5 uL media. Compounds were then pinned in dose-response using a 1536-head pin tool (Kalypsis, San Diego, CA) and plates were incubated at 37 degree C in 5% CO2 for an additional 72 h. CellTiter-Glo reagent (Promega) was dispensed into the wells, incubated for 5 min and luminescence was read on a ViewLux instrument (Perkin-Elmer). Cytotoxic compounds were defined as those that yielded a curve class of -1.1, -1.2, -2.1, -2.2, -2.3, or -2.4, a maximum response of >50% and an AC50 of < 10 uM. Cherry-picked hits from screening analysis were tested with both the KB pair of cell lines, and the pcDNA (empty vector control) and MDR-19 (P-gp overexpressing) pair were tested, in the absence and presence of tariquidar.
(In qHTS, concentration-response curves come from the screen itself.)
`COc1ccc2c3c4n(c2c1)[C@@H](C=C(C)C)OOC(C)(C)C[C@@H]4N1C(=O)[C@@H]2CCCN2C(=O)[C@]1(O)[C@H]3OCC=C(C)C`: the “activity change, negative = cytotoxicity” value is -14.8% [at 17.3 µM].
Same read-out and setting: with `C[C@]12CC[C@H]3[C@@H](CCC4=C/C(=N/OCC(=O)O)CC[C@@]43C)[C@@H]1CC[C@@H]2O` the figure was 7.11%.
On the same count and under the same terms, as for `COc1ccc(OC)c(C[C@H](C)N)c1`, the figure is -15.9% [at 93.4 µM]; as for `OCc1nnc2n1-c1ccc(Cl)cc1C(c1ccccc1Cl)=NC2`, 5.01%.
For `C[C@@H](CN1CCC(n2c(=O)[nH]c3cc(Br)ccc32)CC1)NC(=O)[C@@H]1C[C@H]1c1ccccc1`, the Potency was 20.6 µM (active).
On the same count and under the same terms, as for `COCC1OC(=O)c2coc3c2C1(C)C1=C(C3=O)C2CCC(=O)C2(C)CC1OC(C)=O` (stereo not given), the figure is 6.51 µM (active).
For `COc1ccc(CC2C(=O)NC(C)C(=O)N(C)C3Cc4ccc(cc4)Oc4cc(ccc4OC4OC(CO)C(O)C(O)C4O)CC(C(=O)NC(C)C(=O)NC(CCC(=O)O)C(=O)N2C)N(C)C3=O)cc1` (stereo not given), the activity change, negative = cytotoxicity was -22.7% [at 9.29 µM].
Same read-out and setting: as for `Cc1c(N2C(=O)[C@@H]3[C@H](O)CCN3C2=O)ccc(C#N)c1Cl`, the figure is 8.5%; as for `CCCCCn1cc(C(=O)c2cccc3ccccc23)c2ccccc21`, -25.6%.
On the same count and under the same terms, with `C=C1[C@@]23C(=O)O[C@H](C)[C@]24O[C@@]2(C(=C)[C@]5(C=CC(=O)OC5(C)C)CC[C@]32C)[C@H](O)[C@@]1(C)OC4=O` the figure was -16.1% [at 17.3 µM]; with `CC(=O)[C@@]1(O)CC[C@H]2[C@@H]3CCC4=CC(=O)CC[C@]4(C)C3(F)[C@@H](O)C[C@@]21C` (stereo not given in full), -17.4%.
`CC(=O)O[C@H]1C[C@@H](C)O[C@H]2O[C@@H]3CC4CC[C@@H]5C(CC[C@]6(C)[C@@H](C7=CC(=O)OC7)CC[C@]56O)[C@@]4(C=O)C[C@H]3O[C@]21O` (stereo not given in full): the Potency is 0.0862 µM (active).
As to `CC(=O)OC[C@]12[C@H](OC(C)=O)C(=O)[C@@H]3[C@@H](O)[C@@]14O[C@@]3(C)COC(=O)c1cccnc1[C@@H](C)[C@H](C)C(=O)O[C@@H]([C@H](OC(C)=O)[C@@H]2OC(C)=O)[C@]4(C)O`, the “activity change, negative = cytotoxicity” value is -20.5% [at 17.3 µM].
`CC(=O)O[C@H]1C[C@]2(O)[C@@H]3CC[C@@H]4C[C@@H](O)CC[C@]4(C)[C@H]3CC[C@]2(C)[C@H]1c1ccc(=O)oc1`: the Potency was 0.0517 µM (active).
Same read-out and setting: as for `Oc1cc[c]([Hg][Cl])cc1`, the figure is 5.8 µM (active) and 6.51 µM (active); as for `CC1Oc2cc3c(-c4c(O)cc(O)c5c(O)c6c(cc45)OC(C)C(C)C6=O)c(O)cc(O)c3c(O)c2C(=O)C1C` (stereo not given), 8.2 µM (active); as for `C=C1[C@@H](C)[C@H]2[C@H](Cc3ccccc3)NC(=O)[C@]23[C@H](OC(C)=O)/C=C/[C@](C)(O)C(=O)[C@@H](C)C/C=C/[C@H]3[C@@H]1O`, 9.2 µM (active).
Same read-out and setting: with `C[C@]12CC[C@H](O[C@@H]3O[C@H](CO)[C@@H](O)[C@H](O)[C@H]3O)CC1CC[C@@H]1C2CC[C@]2(C)[C@@H](C3=CC(=O)OC3)CC[C@]12O` (stereo not given in full) the figure was 6.32 µM (active).
With `C=C(C)[C@@]12O[C@@H]1[C@@]1(C)C(=C[C@H]2O)CC[C@@H](O)[C@@H]1C`, the compound was classed as inactive.
On to `Clc1ccc([C@@H]2C[C@H]3CC[C@@H]2N3)cn1`, for which the “activity change, negative = cytotoxicity” value was -14% [at 93.4 µM].
Same read-out and setting: with `C=C1C2(C)CC3C(C)(O)C4=CC(=O)OC(C)(C)C4=CCC3(C)C13C(=O)OC(C)C3(O)C2=O` (stereo not given) the figure was 4.66% [at 17.3 µM]; with `CN1CCCCC1Cn1cc(C(=O)c2cc([N+](=O)[O-])ccc2I)c2ccccc21` (stereo not given), -8.65%.
With `COc1cccc(NCC(F)Cn2c3ccc(Br)cc3c3cc(Br)ccc32)c1` (stereo not given), the Potency is 14.6 µM (active).
As to `C[C@@H]1CCC2[C@@H](C)C(=O)OC3O[C@@]4(C)CCC1[C@]32OO4` (stereo not given in full), the “activity change, negative = cytotoxicity” value is -16.6%.
On the same count and under the same terms, as for `C[C@H]1CN(CC[C@H](O)C2CCCCC2)CC[C@@]1(C)c1cccc(O)c1`, the figure is -27.4%.
Turning to `C1=C(c2cnc[nH]2)c2ccsc2CC1`, the outcome was inactive.
Take `C=C(CO)C(=O)O[C@H]1CC(=C)[C@@H]2C[C@H](O)C(=C)[C@@H]2[C@H]2OC(=O)C(=C)[C@@H]21`: the “activity change, negative = cytotoxicity” value is 2.51%.
On the same count and under the same terms, with `Cc1ccc2c(c1)[C@]13CCCC[C@@H]1[C@H](C2)N(C)CC3` the figure was -2.05%; with `Cc1ccc(Cn2nc(C(=O)N[C@@H]3C(C)(C)[C@@H]4CC[C@@]3(C)C4)cc2-c2ccc(Cl)c(C)c2)cc1`, -4.52%; with `NNC(=O)c1nn(Cc2ccc(Cl)cc2Cl)c2ccccc12`, -18.8%.
For `O=C(NCCCNc1nc(Nc2ccc(N3CCOCC3)cc2)ncc1C1CC1)C1CCC1`, the Potency was 11.6 µM (active).
On the same count and under the same terms, as for `O=C1CN=C(c2cccc(Br)c2)c2oc3ccccc3c2N1`, the figure is 14.6 µM (active).
Turning to `Cc1ccc2c(c1)[C@H]1CN(C)CC[C@H]1N2C(=O)CSc1nnnn1-c1ccc(Cl)cc1`, the “activity change, negative = cytotoxicity” value is -9.43%.
For the compound `CC1=CC2OC3CC(O)[C@](C)([C@@]2(C)C(O)C1=O)[C@]31CO1` (stereo not given in full), the Potency is 5.17 µM (active).
In the case of `CC(=O)O[C@H]1C(=O)[C@]2(C)C(O)C[C@H]3OC[C@@]3(OC(C)=O)[C@H]2[C@H](OC(=O)c2ccccc2)[C@]2(O)C[C@H](O)C(C)=C1C2(C)C` (stereo not given in full), the “activity change, negative = cytotoxicity” value is -8.35% [at 17.3 µM].
With `CC(=O)OC[C@]12C[C@H](OC(=O)CC(C)C)C(C)=C[C@H]1O[C@@H]1[C@H](O)[C@@H](OC(C)=O)[C@@]2(C)[C@@]12CO2`, the Potency was 0.0252 µM (active).
On the same count and under the same terms, as for `CC(C)OC(=O)c1ccnc2cc(C(OCCN3CCCCC3)c3ccccc3Cl)sc12` (stereo not given), the figure is 20.6 µM (active); as for `COC1CC(O[C@H]2CC[C@@]3(C)C(CCC4C3CC[C@]3(C)[C@@H](C5=CC(=O)OC5)CC[C@]43O)C2)OC(C)C1O` (stereo not given in full), 0.1 µM (active).
In the case of `COC[C@]12CN(C)C3C4[C@H](OC)[C@H]1C3(C(OC)C[C@H]2O)[C@H]1C[C@@]2(O)[C@H](OC(=O)c3ccccc3)[C@@H]1[C@]4(O)[C@@H](O)[C@@H]2OC` (stereo not given in full), the result was inactive.
As to `COC1CC(O[C@H]2CC[C@]3(C)C4CC[C@]5(C)[C@@H](C6=CC(=O)OC6)[C@@H](OC(C)=O)C[C@]5(O)C4CC[C@@H]3C2)OC(C)C1O` (stereo not given in full), the Potency was 0.563 µM (active).

Values taken from PubChem BioAssay (NCATS).
